In PubChem BioAssay AID488838 (National Center for Advancing Translational Sciences (NCATS), 2010):
Inconclusive results are not listed. Values without a mark were called inactive. The source made the active and inactive calls. Calls follow the shape of the dose curve; as a rule, active = well fitted inhibition curve with a large enough effect; inconclusive = small, poorly fitted or top-dose-only effect; inactive = flat fitted curve, though single readings scatter.

These compounds were tested against Luciferin 4-monooxygenase (Photinus pyralis) (UniProt P08659) (assay: Counterscreen Assay for Enhancers of SMN2 Splice Variant Expression: Interaction with Luciferase Reporter for Further Probe SAR). Conditions: purified firefly luciferase, luminescence, 5 min; series mostly up to 57.5 µM; activity change, negative = inhibition: at the top concentration.
Luciferin 4-monooxygenase (Photinus pyralis), sequence (P08659 whole entry, looked up, canonical isoform): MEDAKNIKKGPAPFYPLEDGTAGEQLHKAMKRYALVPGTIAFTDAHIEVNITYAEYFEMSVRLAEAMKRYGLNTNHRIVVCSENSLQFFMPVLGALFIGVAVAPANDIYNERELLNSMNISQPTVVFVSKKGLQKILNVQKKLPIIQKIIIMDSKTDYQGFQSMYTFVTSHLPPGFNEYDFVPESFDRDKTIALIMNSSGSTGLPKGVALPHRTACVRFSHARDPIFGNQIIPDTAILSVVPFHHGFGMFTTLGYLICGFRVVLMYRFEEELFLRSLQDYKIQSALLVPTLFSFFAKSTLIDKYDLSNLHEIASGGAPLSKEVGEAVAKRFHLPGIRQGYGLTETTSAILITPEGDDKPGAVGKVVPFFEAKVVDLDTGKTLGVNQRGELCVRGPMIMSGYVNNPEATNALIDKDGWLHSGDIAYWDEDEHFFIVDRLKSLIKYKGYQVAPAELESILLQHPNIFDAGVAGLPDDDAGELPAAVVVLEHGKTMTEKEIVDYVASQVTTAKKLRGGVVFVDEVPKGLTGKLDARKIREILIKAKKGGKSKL
Excerpt: NIH Chemical Genomics Center [NCGC] NIH Molecular Libraries Probe Production centers Network [MLPCN] MLPCN Grant: R03 MH084179-01 Assay Submitter (PI): Elliot Androphy NCGC Assay Overview: Spinal muscular atrophy (SMA) is caused by insufficient levels of the survival motor neuron protein SMN. The SMN locus on chromosome 5q13 contains two inverted copies of SMN called SMN1 and SMN2 which are 99% identical at the amino acid level. SMN1 is a fully functional protein and SMN2 skips exon 7 90% of the time. Skipping of exon 7 produces non-functional protein product. 10% of the SMN2 protein includes exon 7 and is fully functional. In the SMA disease state, mutations in the SMN1 locus are the cause of the disease state. Because only 10% of SMN2 is of the fully functional form, it is not sufficient to overcome the deficiency produced by the loss of the SMN1 product. A therapy that either increases the amount of SMN2 product made increases the inclusion of exon 7 has been proposed for the treatment of SMA. We have designed an assay to identify small molecules that can increase the amount of functional SMN2 product by appending a luciferase reporter gene after the native SMN2 gene, such that inclusion of exon 7 in the expressed product places the luciferase sequence in frame, thus generating functional luciferase enzyme. One potential source of false positives in the primary screening assay is stabilization of the reporter luciferase via direct binding. This assay attempts to identify such compounds by screening directly for luciferase activity in the absence of the cellular system.
NCGC Assay Protocol Summary: The primary screen utilizes a luciferase reporter gene assay, combining the promoter and splicing based cassettes in tandem with the major portion of the native SMN1 cDNA, and then transfected into HEK293 cells. Compounds that modulate luciferase signal presumably modulate expression of […]. In this assay, we utilize purified firefly luciferase in lieu of a cellular reporter to identify compounds interacting directly with luciferase in the primary screen. Sequence, Parameter, Value, Description (1) Reagent, 2.5 uL, Enzyme in buffer (note A) (2) Compound, 23 nL, From stock solutions (3) Time, 5 minutes, Room temp (4) Reagent#2.5 ul, Luciferase detection reagent (note B) (5) Detector, 1 sec integrate, Luminescent read on Viewlux (note C) Sigma enzyme (1 mg) considered to be MW 61,000 diluted in 357 ul assay buffer to 50 uM stock. A - Enzyme and buffer consists of 50 mM Tris-acetate pH 7.6, 10 mM Mg acetate 0.05% BSA, 0.01% Tween and 5 nM firefly luciferase B - Detection reagent = britelite plus diluted 1:10 in PBS C - Viewlux settings were 1 second integration medium sensitivity Keywords: Spinal muscular atrophy, SMA, SMN2, high throughput screening, MLSMR, MLPCN, NIH Roadmap, qHTS and NCGC

Structure (SMILES) | Potency | activity change, negative = inhibition
NC(=O)C1CCN(c2nnc(-c3ccc4c(c3)OCCCO4)s2)CC1 | 3.57 µM (active) | –
Cc1ccc(-c2nnc(N3CCC(C(N)=O)CC3)s2)cc1 | 16 µM (active) | –
COc1ccc(-c2csc(N3CCC(C(N)=O)CC3)n2)cc1OC | – | -25.8%
NC(=O)C1CCN(c2ncc(Br)cn2)CC1 | – | -12.9%
CC(C)(C)OC(=O)NC1CCN(c2nc(-c3ccc(Br)cc3)cs2)CC1 | – | -14.5%
NC1CCN(c2nc(-c3ccc(Br)cc3)cs2)CC1 | 2.01 µM (active) | –
CC(=O)N1CCN(c2nc(-c3ccc(Br)cc3)cs2)CC1 | 0.8 µM (active) | –
CCOC(=O)C1CCN(c2nc(-c3ccc(Br)cc3)cs2)CC1 | – | -28.1%
COc1ccc(-c2cnc(N3CCC(C(N)=O)CC3)s2)cc1OC | – | -15.6%
N#Cc1ccccc1-c1csc(N2CCC(C(N)=O)CC2)n1 | – | -25.4%
CC(=O)Nc1ccc(-c2csc(N3CCC(C(N)=O)CC3)n2)cc1 | – | -14%
N#Cc1ccc(-c2csc(N3CCC(C(N)=O)CC3)n2)cc1 | – | -17.5%
Brc1ccc(-c2csc(N3CCC(c4nn[nH]n4)CC3)n2)cc1 | 16 µM (active) | –
NC(=O)C1CCN(c2ncc(-c3ccc4c(c3)OCO4)s2)CC1 | 3.18 µM (active) | –
COc1cc(-c2csc(N3CCC(C(N)=O)CC3)n2)cc(OC)c1OC | – | -11.5%
NC(=O)C1CCN(c2ncc(-c3ccc4c(c3)OCCO4)s2)CC1 | 5.05 µM (active) | –
COc1ccccc1-c1csc(N2CCC(C(N)=O)CC2)n1 | – | -21.1%
O=C(C1CCN(c2nc(-c3ccc(Br)cc3)cs2)CC1)N1CCNCC1 | – | 9.84%
Cc1cnc(N2CCC(C(N)=O)CC2)nc1-c1cccc(N(C)C)c1 | – | -6.67%
CC(C)Oc1cccc(-c2cnc(N3CCC(C(N)=O)CC3)s2)c1 | 0.8 µM (active) | –
CC(=O)C1CCN(c2ncc(-c3cccc(N(C)C)c3)s2)CC1 | 5.05 µM (active) | –
O=C(c1ccccc1)N1CCN(c2nc(-c3ccc(Br)cc3)cs2)CC1 | – | -22.2%
